Source: PubChem (The Scripps Research Institute Molecular Screening Center)
Most compounds without a hit are left out; they make up all but 2% or so of the library.
CHRM4 agonist = human M4 muscarinic receptor agonists, primary screen, CHO-K1 cells, Fluo-8 calcium fluorescence; activation, % at 3 µM; CHO-K1 hM4/Gqi5; vehicle 0%, full acetylcholine response 100%; 360,000 compounds, 0.14% hits; AID 624127, 2012; Muscarinic acetylcholine receptor M4 (Homo sapiens), P08173;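 active = activation above the run mean over all test wells plus 3 SD, cut at about 32% in these data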;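 note: peak over basal fluorescence ratio per well then scaled between controls; 0% = DMSO wells and 100% = acetylcholine at EC100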
Target sequence (P08173 whole entry, looked up): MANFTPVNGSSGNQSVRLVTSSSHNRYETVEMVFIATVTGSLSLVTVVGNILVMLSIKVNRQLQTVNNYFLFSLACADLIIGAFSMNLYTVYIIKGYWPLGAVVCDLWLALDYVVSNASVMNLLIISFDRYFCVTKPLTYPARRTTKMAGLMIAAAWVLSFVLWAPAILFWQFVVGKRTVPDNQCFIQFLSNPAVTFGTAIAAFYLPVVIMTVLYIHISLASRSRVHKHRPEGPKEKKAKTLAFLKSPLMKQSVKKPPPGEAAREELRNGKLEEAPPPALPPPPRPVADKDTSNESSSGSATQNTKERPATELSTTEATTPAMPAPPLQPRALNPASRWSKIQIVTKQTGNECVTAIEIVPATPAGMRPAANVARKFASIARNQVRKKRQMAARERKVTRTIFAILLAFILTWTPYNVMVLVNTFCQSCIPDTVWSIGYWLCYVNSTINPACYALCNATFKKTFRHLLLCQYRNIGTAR
M4 PAM = human M4 muscarinic receptor positive allosteric modulators, primary screen, CHO-K1 cells, Fluo-8 calcium fluorescence; Muscarinic acetylcholine receptor M4 (Homo sapiens), P08173; CHO-K1 hM4/Gqi5, ACh EC20; 0% = ACh EC20, 100% = maximal ACh; activation, % at 3 µM; 360,000 compounds, 0.4% hits; AID 624126, 2012;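 active = activation above its plate's cutoff, the mean activation of sample wells plus 3 SD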
CHO-K1 Ca antag = M1 antagonist counterscreen hit in parental CHO-K1 cells; AID 602250; 360,000 compounds, 0.6% hits; ATP-induced calcium, Fluo-8 fluorescence; inhibition, % at 3 µM;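 active = inhibition above a per-plate cutoff, the plate's mean sample inhibition plus 3 SD, cut at about 24% in these data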;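 note: 0% = DMSO plus EC80 ATP and 100% = DMSO alone without ATP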
M1 PAM parental = nonselective calcium activators in parental CHO-K1 cells, primary screen, counter-screen for M1 PAM project, cell-based, Fluo-8 calcium fluorescence, full deck, 1536-well; ATP EC20; 0% at ATP EC20, 100% at ATP max; activation, % at 3 µM; 360,000 compounds, 0.02% hits;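 active = activation above the run cutoff, the mean activation of all test compounds plus 3 SD, cut at about 40% in these data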;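 note: peak over basal fluorescence ratio in a 140 s read after ATP addition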
CHO-K1 Ca ag = counter-screen for M1 agonists: effect in parental CHO-K1 cells; Fluo-8 calcium fluorescence; scaled to maximal ATP response, vehicle zero; activation, % at 3 µM; 360,000 compounds, 0.48% hits; in the data active = activation above about 15%;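 note: untransfected CHO-K1 host cells lacking M1 receptor as counterscreen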
CHRM4 antagonist = human M4 muscarinic receptor antagonists, primary screen, CHO cells, Fluo-8 calcium fluorescence; Muscarinic acetylcholine receptor M4 (Homo sapiens), P08173; 360,000 compounds, 0.73% hits; CHO-hM4 cells, ACh EC80; AID 624125, 2012; inhibition, % at 3 µM;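 active = inhibition above its plate's cutoff, the mean inhibition of sample wells plus 3 SD, cut at about 27% in these data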;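 note: 0% = acetylcholine EC80 with DMSO and 100% = DMSO without agonist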
* hit, by the source's call.

Screening O=C(C1CCC(CNc2c(N3CCCCC3)c(=O)c2=O)CC1)N1CCCCC1 (stereo not drawn) returned CHRM4 agonist 2, M4 PAM 3, CHO-K1 Ca antag 0, M1 PAM parental 11, CHO-K1 Ca ag 0 and CHRM4 antagonist -25.
For COc1ccc2c3c([nH]c2c1)[C@H]1C[C@H]2[C@H](C[C@@H](O)[C@H](OC)[C@H]2C(=O)O)CN1CC3 the results were CHRM4 agonist 2, M4 PAM -16, CHO-K1 Ca antag -13, M1 PAM parental 31, CHO-K1 Ca ag 0 and CHRM4 antagonist 46*.
For CC(=O)C[C@H]1c2ccccc2S(=O)(=O)N1C1CCCCC1 the results were CHRM4 agonist 1, M4 PAM 8, CHO-K1 Ca antag -11, M1 PAM parental 11, CHO-K1 Ca ag 0 and CHRM4 antagonist -8.
Screening Cc1ccc(OCC(=O)Nc2ccncc2)c(C)c1 returned CHRM4 agonist 11, M4 PAM -6, CHO-K1 Ca antag 29*, M1 PAM parental -24, CHO-K1 Ca ag 9 and CHRM4 antagonist 2.
CCCCC(=O)Nc1ccc(C(=O)NCc2ccncc2)cc1 was read as CHRM4 agonist -1, M4 PAM 6, CHO-K1 Ca antag 25*, M1 PAM parental 4, CHO-K1 Ca ag 0 and CHRM4 antagonist 8.
Screening O=C(CN1CCC(NC(=O)c2ccccc2F)CC1)Nc1ccc2c(c1)OCCO2 returned CHRM4 agonist 0, M4 PAM 8, CHO-K1 Ca antag 7, M1 PAM parental 9, CHO-K1 Ca ag 16* and CHRM4 antagonist -1.
`C/C(CC(=O)Nc1ccccc1C(F)(F)F)=N\NC(=O)c1cnccn1` gave CHRM4 agonist 1, M4 PAM 8, CHO-K1 Ca antag -28, M1 PAM parental 30, CHO-K1 Ca ag 0 and CHRM4 antagonist -8.
`O=C(Nc1ccncc1)Nc1ccc(Cl)cc1Cl` gave CHRM4 agonist 4, M4 PAM 6, CHO-K1 Ca antag 12, M1 PAM parental -13, CHO-K1 Ca ag 2 and CHRM4 antagonist -6.
`Cc1cc(C)c(NS(=O)(=O)c2ccc3c(c2)n(C)c(=O)n3C)c(C)c1` gave CHRM4 agonist 2, M4 PAM 0, CHO-K1 Ca antag -17, M1 PAM parental 5, CHO-K1 Ca ag 0 and CHRM4 antagonist -6.
Cc1nc(SCc2ccc([N+](=O)[O-])cc2)n[nH]1 was read as CHRM4 agonist 0, M4 PAM 11, CHO-K1 Ca antag -16, M1 PAM parental 19, CHO-K1 Ca ag 0 and CHRM4 antagonist -10.
Cn1c(=O)c(=O)n(C)c2cc(S(=O)(=O)NCc3ccc(Cl)cc3)ccc21 was read as CHRM4 agonist 1, M4 PAM -3, CHO-K1 Ca antag -16, M1 PAM parental 23, CHO-K1 Ca ag 1 and CHRM4 antagonist 2.
COc1cc(/C=C2\CC/C(=C\c3ccc(OCCO)c(OC)c3)C2=O)ccc1OCCO was read as CHRM4 agonist 10, M4 PAM -10, CHO-K1 Ca antag 18, M1 PAM parental 4, CHO-K1 Ca ag 31* and CHRM4 antagonist 6.
`CCc1ccc(OCC(=O)Nc2ccncc2)cc1` gave CHRM4 agonist 8, M4 PAM -9, CHO-K1 Ca antag 22, M1 PAM parental -10, CHO-K1 Ca ag 17* and CHRM4 antagonist 4.
Screening O=C(O)c1ccc(N2C(=O)CC(Cc3ccccc3)C2=O)cc1 (stereo not drawn) returned CHRM4 agonist 0, M4 PAM -4, CHO-K1 Ca antag -1, M1 PAM parental 13, CHO-K1 Ca ag 0 and CHRM4 antagonist -4.
Screening CCOc1ccc2nc(Nc3nc(CSc4nnnn4-c4ccccc4)cc(=O)[nH]3)nc(C)c2c1 returned CHRM4 agonist 2, M4 PAM -7, CHO-K1 Ca antag -2, M1 PAM parental 0, CHO-K1 Ca ag 1 and CHRM4 antagonist 25.
For C=CCNC(=O)COCc1cc(-c2ccc3c(c2)OCO3)on1 the results were CHRM4 agonist 2, M4 PAM -3, CHO-K1 Ca antag 10, M1 PAM parental 2, CHO-K1 Ca ag 1 and CHRM4 antagonist -3.
